Source: PubChem BioAssay
BCLXL inh – inhibitors of human Bcl-xL, primary screen, biochemical, fluorescence polarization, HTS; Bcl-2-like protein 1 (Homo sapiens), Q07817; 0.7% of 320,000 active; GST-Bcl-xL / FITC-Bim BH3 peptide fluorescence polarization; inhibition, % at 10.9 µM;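 active means inhibition above the mean of all tested compounds plus 3 SD, cutoff set per campaign, cut at about 30% in these data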;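 further: 0% = DMSO wells and 100% = unlabeled Bim-BH3 peptide competitor; inhibitors lower millipolarization by displacing the labeled peptide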
Target sequence (Q07817 whole entry, looked up): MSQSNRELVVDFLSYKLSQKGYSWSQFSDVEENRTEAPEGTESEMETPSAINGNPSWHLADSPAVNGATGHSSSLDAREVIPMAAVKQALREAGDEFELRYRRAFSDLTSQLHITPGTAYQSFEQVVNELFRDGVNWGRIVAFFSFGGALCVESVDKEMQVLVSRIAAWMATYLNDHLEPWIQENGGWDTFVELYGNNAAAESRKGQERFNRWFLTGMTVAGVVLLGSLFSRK
Mcl1-Bid inh – Mcl-1/Bid binding inhibitors, primary screen, biochemical, TR-FRET, 1536-well. Induced myeloid leukemia cell differentiation protein Mcl-1 (Homo sapiens), Q07820. TR-FRET Mcl-1/Bid-Dy647 peptide binding. 0.97% of 220,000 active. inhibition, % at 21.7 µM;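 active means compounds that cut the binding signal by more than half at the single screening dose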;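 further: His-tagged Mcl-1 with europium anti-His antibody binding Bid BH3 peptide; 0% = Mcl-1 plus peptide wells and 100% = peptide-only wells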
Target sequence (Q07820 whole entry, looked up): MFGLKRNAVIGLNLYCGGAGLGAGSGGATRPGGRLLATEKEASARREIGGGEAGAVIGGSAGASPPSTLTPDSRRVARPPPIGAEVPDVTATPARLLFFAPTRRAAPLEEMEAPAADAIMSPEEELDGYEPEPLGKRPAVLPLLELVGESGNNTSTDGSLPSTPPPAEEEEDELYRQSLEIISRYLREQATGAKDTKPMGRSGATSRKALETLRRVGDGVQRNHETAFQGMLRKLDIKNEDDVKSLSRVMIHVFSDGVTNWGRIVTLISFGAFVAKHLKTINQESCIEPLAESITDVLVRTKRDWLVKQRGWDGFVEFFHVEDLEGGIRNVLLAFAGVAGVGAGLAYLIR
GLD-1 RNA inh – GLD-1/TGE RNA complex disruptors, primary screen, biochemical, fluorescence polarization. purified GLD-1 + fluorescein TGE RNA. inhibition, % at 5.96 µM. Female germline-specific tumor suppressor gld-1 (Caenorhabditis elegans), Q17339. 0.44% of 320,000 active. AID 2280, 2010;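 active means percent inhibition above a per-plate cutoff, the plate mean of test compounds plus 3 SD, cut at about 30% in these data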;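 further: 0% = DMSO wells with GLD-1 and probe and 100% = wells lacking GLD-1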
Mcl-1 Bim block – inhibitors of Bim peptide binding to Mcl-1, primary screen, biochemical, bead-based flow cytometry, multiplex | inhibition, % at 10 µM | Bim peptide-Mcl-1 binding | Induced myeloid leukemia cell differentiation protein Mcl-1 (Homo sapiens), Q07820 | 0.1% of 190,000 active; in the data active means inhibition above about 40%;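 further: 0% = no compound tracer wells and 100% = peptide blocker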
Mcl1-Noxa inh – Mcl-1/Noxa binding inhibitors, primary screen, biochemical, TR-FRET, 1536-well; Induced myeloid leukemia cell differentiation protein Mcl-1 (Homo sapiens), Q07820; TR-FRET Mcl-1/Noxa peptide binding, 2 h; inhibition, % at 21.7 µM; 1.5% of 220,000 active;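 active means compounds that cut the protein-peptide binding signal by more than 50% relative to plate controls in a single-dose test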;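 further: His-tagged Mcl-1 with rhodamine Noxa BH3 peptide and terbium anti-His antibody; 0% = Mcl-1 plus Noxa peptide wells and 100% = peptide-only wells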
MCL1 BIM primary – inhibitors of MCL1 binding to BIM-BH3, primary screen, biochemical, fluorescence polarization. Induced myeloid leukemia cell differentiation protein Mcl-1 (Homo sapiens), Q07820. GST-MCL1 / FITC-Bim-BH3 fluorescence polarization. inhibition, % at 10.9 µM. 0.68% of 320,000 active;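 active means inhibition above the mean inhibition of all tested compounds plus 3 SD, set per campaign, cut at about 40% in these data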;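 further: 0% = DMSO wells and 100% = unlabeled Bim-BH3 peptide control; higher means more loss of mP so more displacement of Bim peptide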
Bcl-xL conf – Bcl-xL inhibitors blocking Bim BH3 binding, confirmation, counter-screen for MCL1 inhibitor project, biochemical, fluorescence polarization | shares compounds with MCL1 BIM primary | GST-Bcl-xL / FITC-Bim BH3 peptide FP binding | inhibition, % at 10.9 µM | 54% of 1,700 active;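 active means inhibition above a cutoff equal to the mean inhibition of all tested compounds plus 3 SD, cut at about 30% in these data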;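 further: 0% = DMSO wells and 100% = unlabeled Bim BH3 control peptide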
MCL1 BIM confirm – inhibitors of MCL1 binding to BIM-BH3, confirmation, biochemical, fluorescence polarization, triplicate. shares compounds with MCL1 BIM primary. GST-MCL1 / FITC-Bim-BH3 fluorescence polarization. inhibition, % at 10.9 µM. 61% of 1,700 active. AID 2168, 2009;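 active means inhibition above the average of all tested compounds plus 3 SD, cut at about 40% in these data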;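 further: 0% = DMSO wells and 100% = unlabeled Bim-BH3 control peptide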
An asterisk follows results filed as active; . = no result shown; + = active, no number; ! = not active in a repeat. Sampled rows, rich in hits. Any-hit rate of the full collection: about 2.3%.

SMILES | BCLXL inh | Mcl1-Bid inh | GLD-1 RNA inh | Mcl-1 Bim block | Mcl1-Noxa inh | MCL1 BIM primary | others
COCCO[C@H]1CC[C@@]2(C)C(=CCC3C2CC[C@@]2(C)C3CC[C@]2(C)O)C1 (stereo partly drawn) | . | . | 2 | . | . | .
O=C(O)CCn1cc(C=C2C(=O)NC(=S)NC2=O)c(-c2cc3ccccc3oc2=O)n1 | . | 5 | . | 2 | 81* | .
CC(=NCCC1=CCCCC1)c1c(O)n(C)c(=O)n(C)c1=O | 2 | 1 | 7 | 3 | 14 | 0
O=C1NC(=S)N(c2ccccc2)C(=O)/C1=C/c1ccco1 | 47* | . | 25 | . | . | 53* | Bcl-xL conf=18;MCL1 BIM confirm=24
COc1ccc(NC(=O)c2cn(CCC#N)nc2-c2ccc(OC)c(OC)c2)cc1 | 3 | . | -2 | . | . | 11
Nc1c(C(=O)NCc2ccco2)c2nc3ccccc3nc2n1CCN1CCOCC1 | 12 | -6 | 10 | 13 | 19 | 6
CC(C)C1(C)N=C(c2ncccc2C(=O)O)NC1=O (stereo not drawn) | 4 | 85* | 5 | -1 | 2 | 7
CCN(C(=O)COC(=O)c1cn(C)c2ccccc12)c1ccc(F)cc1 | 4 | . | 3 | . | . | 6
COC(=O)C1=C(c2ccc(Cl)c(C(F)(F)F)c2)C[C@@H]2CC[C@H]1N2C(=O)NCCCOC(C)C | 2 | . | -3 | . | . | -1
CCOC(=O)[C@]1(C#N)[C@@H]2C=CC(C(C)=O)=CN2[C@@H](C(N)=O)[C@@H]1c1ccsc1 | 88* | -44 | 54* | -5 | -4 | 96* | Bcl-xL conf=108*;MCL1 BIM confirm=145*
COCCOC(=O)c1c(N)n(Cc2ccco2)c2nc3ccccc3nc12 | 31* | . | 63* | . | . | 33
Cc1ccc(S(=O)(=O)NCCC(=O)Nc2ccc(Cl)cc2C(=O)c2ccccc2)cc1 | 2 | 1 | 4 | -5 | -1 | -8
Cc1ccc2cc(C=C(C#N)C#N)c(Cl)nc2c1 | 196* | 17 | 167* | -3 | 1 | + | Bcl-xL conf=-118;MCL1 BIM confirm=-202
CC(Cc1ccccc1)N1C(=O)c2ccccc2C1=O (stereo not drawn) | 3 | . | 5 | . | . | -4
COc1ccc(OC)c(CN2CCCC(C(=O)c3sccc3C)C2)c1 (stereo not drawn) | 5 | -20 | 10 | . | -3 | 6
O=P1(NCCCl)OCCCN1CCCl (stereo not drawn) | 0 | . | 0 | . | . | 0
O=C(CN1CCN(C(=O)COc2cccc(F)c2)CC1)Nc1ccc(Cl)c(C(F)(F)F)c1 | -8 | . | 0 | . | . | -14
Cc1ccc(/C=C2\C(=O)NC(=S)N(c3cccc(F)c3)C2=O)o1 | -19 | . | -8 | . | . | -14
Nc1c(C(=O)NCC2CCCO2)c2nc3ccccc3nc2n1Cc1ccco1 (stereo not drawn) | 57* | -15 | 35* | . | 55* | 58* | Bcl-xL conf=7;MCL1 BIM confirm=3
CCN1C(=O)NC(=O)/C(=C\c2cn(CC(=O)N3CCCCC3C)c3ccccc23)C1=O (stereo not drawn) | 105* | . | -6 | . | . | 81* | Bcl-xL conf=162*;MCL1 BIM confirm=+
COc1ccc(OC)c(N2C(=O)/C(=C/c3ccco3)C(=O)NC2=S)c1 | 80* | . | 10 | . | . | 87* | Bcl-xL conf=71*;MCL1 BIM confirm=78*
CCn1cc(C=C2C(=O)NC(=O)NC2=O)c2ccccc21 | 136* | . | -14 | . | . | 148* | Bcl-xL conf=112*;MCL1 BIM confirm=123*
COC(=O)C1=C(c2ccc(OCc3ccccc3)cc2)C[C@@H]2CC[C@H]1N2C(=O)NC1CCN(Cc2ccccc2)CC1 | 2 | . | 7 | . | . | 0
COc1cc2nc(N3CCN(C(=O)c4ccco4)CC3)nc(N)c2cc1OC | 10 | 67*! | -2 | 3 | 58*! | 6
C=CCC1(CN2CCCCCC2=O)C(=O)NC(=O)NC1=O | -1 | 61* | -5 | 1 | -12 | 8
SMILES | BCLXL inh | Mcl1-Bid inh | GLD-1 RNA inh | Mcl-1 Bim block | Mcl1-Noxa inh | MCL1 BIM primary | others
CC(C)CN(CC(C)C)c1ccc(C=C2C(=O)NC(=S)NC2=O)cc1[N+](=O)[O-] | 19 | -37 | -3 | -3 | -19 | 70* | Bcl-xL conf=42*;MCL1 BIM confirm=97*
COC(=O)C1=C(c2ccc(F)cc2OCc2ccccc2)C[C@@H]2CC[C@H]1N2C(=O)NC1CC1 | 2 | . | -3 | . | . | 0
CNc1ccc2nc3ccccc3[n+](C)c2c1 | 147* | . | 30 | . | . | 185* | Bcl-xL conf=118*;MCL1 BIM confirm=169*
CC(=Nc1ccc(F)cc1)c1c(O)n(C)c(=O)[nH]c1=O | 3 | . | 4 | . | . | 2
CN1CCN(c2ccc([N+](=O)[O-])c3no[n+]([O-])c23)CC1 | 197* | -34 | 141* | . | -30 | + | Bcl-xL conf=149*;MCL1 BIM confirm=180*
CCCCCCn1c(O)c(C=NCCN2CCOCC2)c(=O)[nH]c1=O | -8 | 99* | -9 | -1 | 25 | -16
CN1C2CCC1C(C(=O)O)C(O)C2 (stereo not drawn) | . | . | 0 | . | . | .
COC(=O)C1=C(c2cccc(OCc3ccccc3)c2)C[C@@H]2CC[C@H]1N2C(=O)NCc1ccccc1C(F)(F)F | -3 | . | -5 | . | . | 2
C=C(C=O)CC1CC(O)[C@]2(C)OC3CC4OC5C[C@]6(C)O[C@]7(C)CCC8OC9C[C@]%10(C)OC%11C(C)=CC(=O)OC%11CC%10OC9C[C@@H](C)C8OC7CC6O[C@]5(C)CC5OC5C4OC3CC2O1 (stereo partly drawn) | 7 | 78* | -6 | -3 | 10 | 15
COCCNC(=O)Cn1cc(/C=C2\C(=O)NC(=O)N(c3ccccc3F)C2=O)c2ccccc21 | -11 | . | -15 | . | . | -21
N#CCCn1cc(C=C2C(=O)NC(=O)NC2=O)c(-c2ccccc2)n1 | 5 | -34 | -5 | 2 | 14 | 0
O=c1[nH]c(=O)n(CCc2ccccc2)c(O)c1C=NCc1ccc2c(c1)OCO2 | -6 | 67* | 1 | -1 | -103 | -3
O=C1NC(=O)N(Cc2ccco2)C(=O)/C1=C/c1ccc(-c2cccc([N+](=O)[O-])c2)o1 | 17 | -2 | -4 | 8 | 93* | 43* | Bcl-xL conf=24;MCL1 BIM confirm=62*
COc1ccc(N/N=C/c2c(O)n(-c3ccc(C)c(C)c3)c(=O)[nH]c2=O)cc1 | 51* | -1 | -12 | 27 | 19 | 54* | Bcl-xL conf=11;MCL1 BIM confirm=5
C=CCN1C(=O)NC(=O)/C(=C\c2ccc(-c3ccccc3[N+](=O)[O-])o2)C1=O | 5 | -52 | 6 | -8 | 15 | 29
COC(=O)C1=C(c2ccc(F)cc2F)C[C@@H]2CC[C@H]1N2C(=O)NCCOc1ccc(OC)cc1 | -1 | . | -5 | . | . | 3
